From PubChem BioAssay (NCI)
About 83,000 compounds went through this panel and 20% of them were active in at least one assay; those are over-represented in the sample as a whole.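 Plates (96-well) were seeded with cells, treated with compound at one concentration, and incubated for 48 hours before percent growth was determined.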 Values without a mark were called inactive. Activity calls are given as the source filed them. Rule for the calls: active = growth percent below 10; inactive = the rest.

Experiments:
Test in all cases: NCI-60 one-dose screen, 48 h (100 = growth as untreated, 0 = no growth, -100 = all killed)
Settings in all cases: 10 µM unless noted
HCT-15 colon = test system: HCT-15 colon
HT29 colon = test system: HT29 colon
SNB-75 CNS = test system: SNB-75 CNS
SNB-19 CNS = test system: SNB-19 CNS
U251 CNS = test system: U251 CNS
PC-3 prostate = test system: PC-3 prostate
SK-MEL-5 melanoma = test system: SK-MEL-5 melanoma
UACC-62 melanoma = test system: UACC-62 melanoma
LOX IMVI melanoma = test system: LOX IMVI melanoma
SK-MEL-28 melanoma = test system: SK-MEL-28 melanoma
SK-MEL-2 melanoma = test system: SK-MEL-2 melanoma
EKVX NSCLC = test system: EKVX NSCLC
SN12C renal = test system: SN12C renal
UO-31 renal = test system: UO-31 renal
TK-10 renal = test system: TK-10 renal
A498 renal = test system: A498 renal
CCRF-CEM leukemia = test system: CCRF-CEM leukemia
MOLT-4 leukemia = test system: MOLT-4 leukemia

Row | SMILES | growth (HCT-15 colon) | growth (HT29 colon) | growth (SNB-75 CNS) | growth (SNB-19 CNS) | growth (U251 CNS) | growth (PC-3 prostate) | growth (SK-MEL-5 melanoma) | growth (UACC-62 melanoma) | growth (LOX IMVI melanoma) | growth (SK-MEL-28 melanoma) | growth (SK-MEL-2 melanoma) | growth (EKVX NSCLC) | growth (SN12C renal) | growth (UO-31 renal) | growth (TK-10 renal) | growth (A498 renal) | growth (CCRF-CEM leukemia) | growth (MOLT-4 leukemia)
1 | CC(=O)n1cc(/C=C2\N=C(c3ccc(Cl)cc3)N(c3ccc(S(=O)(=O)Nc4nccs4)cc3)C2=O)c2ccccc21 | 95% | 103% | 92.2% | 67.7% | 56.2% | 72.6% | 80.1% | 84.1% | 93.2% | 82.2% | 89.2% | 85.7% | 74.3% | 70.4% | 117% | 74.9% | 47.8% | 51.1%
2 | C=C1C(=O)O[C@H]2[C@H]1CC/C(C(=O)NCCOCCOCC(=O)Nc1ccc(OC)c(C(N)=O)c1O)=C\CC[C@@]1(C)O[C@@H]21 | 101% | 88.1% | 83.1% | 95.1% | 89.8% | 97% | 102% | 92.6% | 95.3% | 84.7% | 82.1% | 95.7% | 94.3% | 87.3% | 76.1% | 105% | 64.6% | 66.2%
3 | COc1cc(-c2nc(N)n(CC(=O)Nc3ccc(/C(C)=N\O)cc3)n2)cc(OC)c1OC | 101% | 86.4% | 74.1% | 99.9% | 85.8% | 76.7% | 97.9% | 83.6% | 99.6% | 94.2% | 92.1% | 106% | 96% | 79.5% | 90.9% | 89.8% | 84.5% | 91.6%
4 | CC(/C=C/C=C(\C)[C@H](O)[C@H](C)C(=O)O[C@H]1C[C@H](C)C=C2C=C[C@@]3(C)O[C@@H](O)CC(=O)[C@]3(C)[C@H]21)=C\C=C\C(=O)O | 17.3% | 0.326% (active) | -14.2% (active) | -0.761% (active) | -3.9% (active) | 7.61% (active) | -69% (active) | -32% (active) | 6.81% (active) | -0.848% (active) | -46.9% (active) | -0.933% (active) | 3.38% (active) | 18.8% | 15.5% | -38.9% (active) | 8.62% (active) | 1.42% (active)
5 | COc1ccc(Cl)cc1NC(=O)c1cc2c([nH]1)-c1nc(NC(=O)C(C)(C)C)sc1CC2 | 49.1% | 59.1% | 50.5% | 44% | 9.52% (active) | 61.4% | 55.5% | 81.2% | 53.4% | 94.2% | 83% | 50.4% | 38.6% | 58.8% | 66.6% | 79.2% | 52% | 58.6%
6 | CNCCCOc1c(Br)cc(CCNC(=O)/C(Cc2cc(Br)c(OC)c(Br)c2)=N/O)cc1Br | -58.3% (active) | -48.2% (active) | 8.28% (active) | -23% (active) | -84% (active) | -40.4% (active) | -90.2% (active) | -47% (active) | -80.1% (active) | -64.2% (active) | -54.7% (active) | 26.3% | -74% (active) | -44.9% (active) | 34.7% | 31.9% | -9.15% (active) | -17.4% (active)
